Hit rate of the full screen: of about 24,000 compounds, about 1,200 (5%) were called active. Not shown: some 2% with an inconclusive outcome. No rule for the calls is given here. Only a sample is shown.
Assay: Mycobacterium tuberculosis H37Rv growth inhibition, putative kinase inhibitor library, confirmatory dose response (AID 2842);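 also: bacteria incubated one week before Alamar blue readout; 0% = bacteria only wells and 100% = bacteria with high antibiotic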
Details: M. tuberculosis H37Rv growth inhibition; CC50: measured here: Vero cell cytotoxicity; inhibition: stronger effect = higher value

Row | Compound | inhibition
1 | CCCNC(=O)CSc1nc2c([nH]c3ccccc32)c(=O)n1-c1ccc(OC)c(OC)c1 | 3.01% (inactive)
2 | COc1ccc(C(=O)c2cn(Cc3cccc(F)c3)c3ccccc3c2=O)cc1 | -1.95% (inactive)
3 | CC1CCc2c(sc(NC(=O)c3ccc(-c4nc5ccccc5s4)s3)c2C#N)C1 (configuration not stated) | 2.71% (inactive)
4 | CCOc1cc(C(=O)Nc2nnc(-c3ccc(C)cc3)s2)cc(OCC)c1OCC | 12.5% (inactive)
5 | Cc1ccc(C)c(S(=O)(=O)Nc2ccc(C(=O)N3CCOCC3)cc2)c1 | -13.6% (inactive)
6 | CCN(c1ccccc1)S(=O)(=O)c1ccc(C(=O)Nc2nc(-c3ccc(C#N)cc3)cs2)cc1 | -5.78% (inactive)
7 | O=C(O)c1cc(-c2ccc(F)cc2)nc2ccccc12 | -3.79% (inactive)
8 | C=CCn1c(=O)c2c(nc(N/N=C/c3ccccc3O)n2C)n(C)c1=O | 69.7% (inactive)
9 | CCn1c2c(c(=O)[nH]c1=O)C(c1ccc(O)cc1)C1=C(CC(C)(C)CC1=O)N2 (configuration not stated) | -10.5% (inactive)
10 | CCSC1=C(C#N)C(c2ccco2)C(C(=O)Nc2ccccc2OC)=C(C)N1 (configuration not stated) | 13.1% (inactive)
11 | O=C(CSc1cn(Cc2ccccc2Cl)c2ccccc12)Nc1nc2ccccc2s1 | 10.2% (inactive)
12 | COC(=O)c1sc2nc(N)c(C#N)c(-c3ccco3)c2c1N | -11.1% (inactive)
13 | O=C1NCCc2c(OCC(=O)N3CCCC3)cccc21 | -13.2% (inactive)
14 | CCN1C(=O)C2(C(C#N)=C(N)Oc3c2oc(CO)cc3=O)c2ccccc21 (configuration not stated) | -2.38% (inactive)
15 | O=C(CSc1ccc2nnc(-c3cccnc3)n2n1)Nc1cccc(C(F)(F)F)c1 | 2.18% (inactive)
16 | Cn1c(=O)c2c([nH]c(=S)n2Cc2ccc(F)cc2)n(C)c1=O | -5.83% (inactive)
17 | O=c1/c(=C/c2ccc(Br)cc2)sc2nc(-c3ccncc3)nn12 | -4.93% (inactive)
18 | Cc1ccc(S(=O)(=O)CCC(=O)Nc2nc(-c3cccc([N+](=O)[O-])c3)cs2)cc1 | -0.9% (inactive)
19 | CCC(CC)C(=O)Nc1nnc(-c2ccc(Br)cc2)s1 | 5.92% (inactive)
20 | COc1ccc(Cl)c2sc(N3CCN(C(=O)COc4ccccc4)CC3)nc12 | -14.7% (inactive)
21 | Fc1ccc(-c2nnc(Nc3nc4c(F)cccc4s3)o2)cc1 | 35.7% (inactive)
22 | CSc1cccc2sc(Nc3ccccc3Cl)nc12 | 43.9% (inactive)

Row | Compound | inhibition
23 | COc1cccc(N2CC(NC(=O)N3CCN(c4ccc(F)cc4)CC3)CC2=O)c1 (configuration not stated) | 1.73% (inactive)
24 | O=C(CN1N=NC2C(=O)N(c3ccc(F)c(F)c3)C(=O)C21)Nc1cccc(F)c1 (configuration not stated) | -18.6% (inactive)
25 | COc1ccc(N2C(=O)/C(=C3/C(=O)N(C)c4ccccc43)SC2=S)c(OC)c1 | -6.83% (inactive)
26 | NC(=O)N/N=C/c1ccccc1[N+](=O)[O-] | -0.23% (inactive)
27 | Cc1ccc(-n2nnc3c(=O)n(CC(=O)Nc4cccc(F)c4)cnc32)cc1Cl | 5.52% (inactive)
28 | O=c1[nH]c(NCCc2ccccc2)nnc1-c1ccccc1 | -9.26% (inactive)
29 | O=C(O)/C=C/C(=O)NCc1cn(-c2ccccc2)nc1-c1ccc(Cl)cc1 | -11.2% (inactive)
30 | Nc1ncnc2c1c1nc3ccccc3nc1n2CCc1ccccc1 | -4.35% (inactive)
31 | COC(CNc1ncnc2c1cnn2-c1ccc(C)c(Cl)c1)OC | 15.5% (inactive)
32 | CCOc1cccc(/C=N\NC(=O)Cn2cnc3ccccc32)c1O | -6.32% (inactive)
33 | Cc1nnc(SCCn2c(N3CCN(Cc4ccccc4)CC3)nc3c2c(=O)[nH]c(=O)n3C)s1 | 4.11% (inactive)
34 | CC(=O)Nc1ccc(NC(=O)NC2CC(=O)N(c3ccc(C)cc3)C2)cc1 (configuration not stated) | -0.32% (inactive)
35 | Cc1ccc(C)c(-c2nnc(NC(=O)/C=C/c3ccccc3)o2)c1 | 75.9% (inactive)
36 | Cc1cccc(-c2nnn3c2nc(NCCc2ccc(S(N)(=O)=O)cc2)c2ccccc23)c1 | -2.93% (inactive)
37 | O=C(NCCO)c1ccc(CSc2nc3ccccc3c(=O)[nH]2)cc1 | -16.4% (inactive)
38 | Cn1c(=O)c2c(SCC(=O)Nc3nc4ccccc4s3)nc(-c3ccc(F)cc3)nc2n(C)c1=O | 14.6% (inactive)
39 | NC(=O)c1nc(-c2cccnc2)nc2c1[nH]c(=O)n2-c1ccc(Cl)c(Cl)c1 | 5.29% (inactive)
40 | CCOC(=O)CNc1ncnc(N)c1[N+](=O)[O-] | 2.73% (inactive)
41 | Fc1ccc2nc(Nc3ccc4c(c3)OCCO4)sc2c1 | 72.2% (inactive)
42 | CC(=O)N1CCc2c(sc(NC(=O)c3ccc4ccccc4c3)c2C#N)C1 | 13.2% (inactive)
43 | CCOC(=O)c1ccc(Nc2nnc3[nH]c(=O)c4c(C)c(C)sc4n23)cc1 | -12.7% (inactive)
44 | COc1cc(OC)cc(C(=O)NCCc2cc3ccc(C)cc3[nH]c2=O)c1 | -10.9% (inactive)

Row | Compound | inhibition
45 | CCOC(=O)N1CCN(C(c2cccnc2)c2c(O)cc(C)n(CCOC)c2=O)CC1 (configuration not stated) | 0.85% (inactive)
46 | COc1ccc(Cl)c2sc(N(Cc3cccnc3)C(=O)c3cccc(S(C)(=O)=O)c3)nc12 | -13.3% (inactive)
47 | CC(=O)Nc1ccc(NC(=O)CSc2nnc(CNC(=O)c3ccccc3)o2)cc1 | -8.68% (inactive)
48 | Cn1c(=O)[nH]c(=O)c2c1nc(N1CCC(Cc3ccccc3)CC1)n2CCSc1nc2ccccc2o1 | 19.9% (inactive)
49 | Cc1ccc(CSc2nc3c(c(=O)[nH]c(=O)n3C)n2Cc2ccccc2Cl)cc1 | -2.78% (inactive)
50 | CC1CCCN(S(=O)(=O)c2ccc(C(=O)Nc3nc4ccc5ccccc5c4s3)cc2)C1 (configuration not stated) | 14.8% (inactive)
51 | Nn1c(SCC(=O)Nc2ccc(C(F)(F)F)cc2)nncc1=O | -15.7% (inactive)
52 | O=C(Nc1nc(-c2ccc3c(c2)OCCO3)cs1)c1cccc(Cl)c1 | -0.85% (inactive)
53 | COc1cc2nc(Nc3cccc(Cl)c3)sc2cc1OC | 48.6% (inactive)
54 | COc1ccc2c(c1)c(=O)c(C(=O)c1ccc(Cl)cc1)cn2CC(=O)Nc1ccc2c(c1)OCO2 | -1.76% (inactive)
55 | CC(C)c1ccc(OCC(=O)N/N=C/c2ccco2)cc1 | 6.99% (inactive)
56 | CCOC(=O)c1sc2nc(-c3ccccc3)cc(-c3ccccc3)c2c1N=Cc1cc(I)cc(I)c1O | -1.26% (inactive)
57 | O=c1[nH]c(NCc2ccc3c(c2)OCO3)nnc1Cc1ccc(F)cc1 | -0.653% (inactive)
58 | Nc1nc(SCC(=O)Nc2cccc(F)c2)[nH]c(=O)c1NC(=O)c1ccc(F)cc1 | -6.89% (inactive)
59 | COc1ccc(S(=O)(=O)Nc2cc3c4c(c2)CC(=O)N4CCC3)cc1 | 14.8% (inactive)
60 | Nc1nc(SCc2cccc(Cl)c2)[nH]c(=O)c1NC(=O)c1ccc(C(F)(F)F)cc1 | -5.65% (inactive)
61 | Cc1ccc(Nc2nc(-c3ccc(S(=O)(=O)N4CCC(Cc5ccccc5)CC4)cc3)cs2)cc1 | -2.1% (inactive)
62 | O=C1NC(=O)C(=Cc2nc(-c3ccc(Cl)cc3)n3ccccc23)C(=O)N1 | 15.3% (inactive)
63 | NC(=O)COc1ccc(/C=c2\sc3nc(-c4ccccc4Br)nn3c2=O)cc1 | -6.4% (inactive)
64 | Cc1ccc(NC(=O)c2cnc(SCC(=O)N3CCOCC3)n(C)c2=O)cc1 | 11.1% (inactive)
65 | COc1ccc(Cl)cc1C(=O)Nc1nnc(-c2ccc(Cl)cc2Cl)s1 | 0.42% (inactive)
66 | CC1CCc2c(C(=O)Nc3ccc(OC(F)(F)F)cc3)csc2C1 (configuration not stated) | 7.32% (inactive)

Row | Compound | inhibition
67 | CCn1c(SCCc2ccccc2)nc2c1c(=O)[nH]c(=O)n2C | 16.5% (inactive)
68 | O=C(O)c1ccc(Nc2nc(-c3cccnc3)nc3ccccc23)cc1 | 5.44% (inactive)
69 | COc1ccc(OC)c(NC(=O)c2cnc3n(c2=O)CCS3)c1 | 10.9% (inactive)
70 | CCOC(=O)c1nn(-c2ccc(F)cc2)c(=O)c2c(NC(=O)C(CC)c3ccccc3)scc12 (configuration not stated) | -11.7% (inactive)
71 | O=C(Nc1nc(-c2nc3ccccc3s2)cs1)c1ccc2ccccc2c1 | 3.09% (inactive)
72 | Cc1csc(NC(=O)CSc2nnc(CNC(=O)c3cccc(C(F)(F)F)c3)o2)n1 | -15.1% (inactive)
73 | COc1cc(C)c(S(=O)(=O)Nc2ccc(-n3c(C)nc4ccccc4c3=O)cc2C)cc1C | -7.48% (inactive)
74 | O=C(NNc1ncnc2c1cnn2-c1cccc(Cl)c1)c1cccc(Cl)c1 | 85% (inactive)
75 | O=C(CSc1nnc2ccc(-c3cccc([N+](=O)[O-])c3)nn12)NCc1ccco1 | 0.47% (inactive)
76 | CS(=O)(=O)c1ccc([N+](=O)[O-])c(NCCCC(=O)O)c1 | -6.3% (inactive)
77 | CCOc1ccccc1NC(=O)CSc1nnc(C)c(=O)n1N | -13.8% (inactive)
78 | O=C(Nc1nnc(-c2cccs2)o1)C(c1ccccc1)c1ccccc1 | 9.32% (inactive)
79 | C#CCn1c(=NC(=O)c2cccc([N+](=O)[O-])c2)sc2cccc(F)c21 | 13.5% (inactive)
80 | CCOC(=O)N1CCc2c(sc(NC(=O)c3ccc(Br)s3)c2-c2nc3ccccc3s2)C1 | 4.21% (inactive)
81 | Cn1c(=O)[nH]c(=O)c2c1nc(SCC(N)=O)n2CC(O)COc1ccc(Cl)cc1 (configuration not stated) | -5.17% (inactive)
82 | Nc1nc2c(s1)CCCC2 | 16.9% (inactive)
83 | COC(=O)C(C)Sc1nnc(Cc2cc(=O)[nH]c(=O)[nH]2)n1-c1ccc(Cl)cc1 (configuration not stated) | -6.18% (inactive)
84 | Cc1ccc(-n2c(=O)[nH]c3c(C(N)=O)nc(-c4ccc(C(C)C)cc4)nc32)cc1C | -7.6% (inactive)
85 | COc1ccc(-n2nc3c(c2NC(=O)Cc2cccs2)CSC3)cc1 | -3.68% (inactive)
86 | Cc1cccc(NC(=O)C2C(=O)CN(c3ccccc3)C2=O)c1 (configuration not stated) | -3.29% (inactive)
87 | O=C(/C=C/c1ccccc1Cl)Nc1nc(-c2nc3ccccc3s2)cs1 | -0.67% (inactive)

From PubChem BioAssay AID2842 (Southern Research Institute, 2010)
